# DT40 TDP1 no CPT = qHTS for Inhibitors of human tyrosyl-DNA phosphodiesterase 1 (TDP1): qHTS in cells in absence of CPT. DT40 Tdp1-/- hTDP1 cells, no CPT, ATP luminescence, 48 h. Potency, µM (titrated, usually from 46.2 µM), inactives show at the highest dose activity change, negative = growth inhibition, most hits filed as inhibitors. 15% of 420,000 active. AID 686978, 2013; further: potency means the concentration at half of the fitted maximal effect; on the % scale 0 is the no-effect control and ±100 the full control effect; nearly all actives have a fitted effect of over 55% in size
#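 Chicken DT40 Tdp1-/- cells stably complemented with human TDP1 were seeded at 400 cells/well with DMSO in place of 20 nM camptothecin. After compound pinning, cells grew at least 48 hr at 37 °C; viability read by CellTiter-Glo luminescence.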
# TDP1 cell CPT = DT40-hTDP1 cell growth loss with CPT. chicken DT40 Tdp1-/-;hTDP1 cells + 20 nM CPT, ATP luminescence, 48 h. 12% of 420,000 active. AID 686979. Potency, µM (highest dose often 46.2 µM), for the others: top-dose activity change, negative = growth inhibition, actives largely listed as inhibitors; further: potency means the concentration at half of the fitted maximal effect; on the % scale 0 is the no-effect control and ±100 the full control effect; nearly all actives have a fitted effect of over 55% in size
#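 Chicken DT40 Tdp1-/- cells stably complemented with human TDP1 were seeded at 400 cells/well in medium containing 20 nM camptothecin, exposed to pin-transferred compounds, and grown at 37 °C for at least 48 hr. Viability was read as ATP luminescence.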
# HepG2 viability = kills HepG2 cells in TGF-b inhibitor counter-screen; HepG2 CAGA-GFP viability, ATP luminescence, 18 h; 0.76% of 410,000 active; Potency, µM (titrated, usually from 46.1 µM), for the others: top-dose activity change, negative = cytotoxicity, usual class: cytotoxic; further: potency means the concentration at half of the fitted maximal effect
#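 HepG2 CAGA-GFP cells (1000/well, DMEM with 1% FBS) received compound, then TGF-beta at 500 pg/mL final, and were incubated 18 hours at 37 degrees C. Viability was read by CellTiter-Glo luminescence. Media-only wells were set as complete cell-killing and DMSO as no toxicity.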
# TGFb SMAD3 inh = blocks TGF-b signaling; HepG2 CAGA-GFP TGF-b/SMAD3 reporter, GFP fluorescence, 18 h; TGF-beta stimulated, 500 pg/mL final; Potency, µM (series often up to 46.1 µM), for inactives: top-dose activity, negative = inhibition, hits mostly inhibitors; 1.2% of 410,000 active; AID 588855; further: potency means the concentration at half of the fitted maximal effect; on the % scale 0 is the no-effect control and ±100 the full control effect; nearly all actives have a fitted effect of over 65% in size
#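 Smad-responsive CAGA-GFP expression was quantified in HEPG2 cells exposed to compounds and 500 pg/mL final TGF-beta for 18 h at 37 degrees C; unstimulated wells defined full inhibition.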
# TDP1 inh = blocks human tyrosyl-DNA phosphodiesterase 1; Q9NUW8; Potency, µM (top dose mostly 130 µM), for the others: top-dose activity change, negative = inhibition, actives largely listed as inhibitors; AID 485290; recombinant TDP1, AlphaScreen DNA substrate cleavage; 0.28% of 350,000 active; further: potency means the concentration at half of the fitted maximal effect; on the % scale 0 is the no-effect control and ±100 the full control effect; nearly all actives have a fitted effect of over 40% in size
# Target sequence (Q9NUW8 whole entry, looked up): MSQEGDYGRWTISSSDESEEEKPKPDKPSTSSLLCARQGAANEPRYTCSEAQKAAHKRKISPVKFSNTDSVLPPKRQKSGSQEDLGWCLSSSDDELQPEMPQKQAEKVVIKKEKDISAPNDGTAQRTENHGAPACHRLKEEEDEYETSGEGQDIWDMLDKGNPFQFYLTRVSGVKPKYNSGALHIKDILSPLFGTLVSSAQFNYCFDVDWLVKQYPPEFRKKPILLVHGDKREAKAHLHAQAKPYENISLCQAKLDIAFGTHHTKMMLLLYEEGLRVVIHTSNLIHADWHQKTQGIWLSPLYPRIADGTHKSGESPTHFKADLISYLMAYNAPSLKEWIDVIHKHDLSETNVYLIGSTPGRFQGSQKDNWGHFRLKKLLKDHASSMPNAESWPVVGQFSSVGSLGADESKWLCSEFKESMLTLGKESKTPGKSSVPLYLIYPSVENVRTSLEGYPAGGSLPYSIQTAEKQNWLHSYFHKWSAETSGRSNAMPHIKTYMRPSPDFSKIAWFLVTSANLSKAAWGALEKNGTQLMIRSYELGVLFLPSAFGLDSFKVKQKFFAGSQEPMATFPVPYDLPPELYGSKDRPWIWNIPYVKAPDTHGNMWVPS
#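 Recombinant E. coli-expressed Tdp1 (1 nM) preincubated with compound 15 min at RT, then 5'-biotin/3'-phosphotyrosine-FITC DNA substrate (15 nM) added for 5 min. AlphaScreen beads (10 ug/ml) added, 10 min RT; tyrosine-FITC cleavage read as signal loss.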
# IL1B secr inh = blocks inflammasome-driven IL-1 beta release; THP-1 LPS/ATP IL-1B secretion, AlphaLISA, 16 h; stronger effect = lower value; activity change, % at 57.5 µM; 4.7% of 360,000 active; AID 743279; in the data active means activity change below about -50%; inconclusive means mostly about -30% to -49%; further: on the % scale 0 is the no-effect control and ±100 the full control effect
#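 THP-1 cells pretreated 1 hr with compounds (up to 57.5 uM final), then stimulated with LPS (250 ng/mL final) plus ATP (1.25 mM final); secreted IL-1B measured by AlphaLISA after 16 hr, decreased signal indicating inhibition.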
# * marks the source's active call; other numbers are inactive results; ? = inconclusive; / = not tested or not shown; [ ] = remark or other dose. Most compounds without a hit are left out; they make up all but 18% or so of the library. Unless noted, the call rests on the fitted dose curve; in most records, active means well fitted curve in the direction sought with a large enough effect; inconclusive means small, poorly fitted or top-dose-only effect, or another doubt; inactive means no such curve, though single readings can be large; an effect the other way counts as inactive or inconclusive.
SMILES,DT40 TDP1 no CPT,TDP1 cell CPT,HepG2 viability,TGFb SMAD3 inh,TDP1 inh,IL1B secr inh
O=C(CCN1C(=O)c2ccccc2S1(=O)=O)Nc1cccc(F)c1,-15%,0%,-3%,-8%,-5%,-14
COc1ccc(CNC(=O)c2nc(SC(C)C)ncc2Cl)cc1,23µM*,29µM*,-4%,-32%,0%,/
Cc1ccc(S(=O)(=O)C(C#N)c2nc3ccccc3nc2N2CC(C)OC(C)C2)cc1C (stereo unspecified),15µM*,?,-21%,1%,7%,18
COc1cccc(CNC(=O)c2c(OC)cc(=O)n3c2CCN(C(=O)c2ccc(Cl)cc2)CC3)c1,5%,-1%,/,/,/,/
COCc1ccc(CN2CCOc3c(cc(-c4cc(C)c5cccc(OC)c5n4)cc3OC)C2)o1,21µM*,-5%[9.04 µM],/,/,/,/
O=C(Nc1ccc2nc(-c3ccco3)c(-c3ccco3)nc2c1)N1CCCCCC1,15µM*,12µM*,5%,?,/,?
COc1ccc(C(=O)N2CCCC(c3cc(C(=O)NCc4ccc(F)cc4)no3)C2)cc1 (stereo unspecified),?,15µM*,-4%,-11%,/,-16
C#CCOCCOCCOCCNc1nc(N2CCOCC2)nc(N2CCN(C(=O)CCCCCCCCCCNC(=O)[C@@H]([C@H](C)CC)n3cc(CCCCCN)nn3)CC2)n1,?,?,-39%,?,1%,2
C[C@@]12CCC3[C@@](CCC4[C@@]3(C)CCC[C@@]4(C)C(=O)NC3CCCCC3)(CC1=O)C2 (stereo partly specified),23µM*,18µM*,-3%,-38%,0%,12
Cn1c(=O)n(CCCc2ccccc2)c(=O)c2c1nc1n2CCN1c1ccccc1,6.5µM*,7.3µM*,2%,16%,4%,/
CCCCCn1ccc(=O)c2c(C(F)(F)F)nccc21,18µM*,13µM*,-1%,-11%,7%[56.1 µM],17
O=C(CN(c1cc(C(F)(F)F)ccc1Cl)S(=O)(=O)c1ccccc1)NCCc1ccccc1,21µM*,?,-33%,0%,/,/
CCCCNC(=O)Cn1c(SCc2cccc(C)c2)nc2ccncc21,-19%,-23%,-11%,-3%,0%,/
CC(C)NC(=O)[C@H]1C[C@@H]1[C@H](NC(=O)OCc1ccccc1)c1ccccc1,/,/,/,/,9%,/
Cc1ccc(OCC(=O)OCC(=O)N2c3ccccc3CC2C)cc1C (stereo unspecified),1%,-1%,-67%,1%,-5%,-8
COc1cc(/C=C2\SC(=S)N(Nc3ncc(C(F)(F)F)cc3Cl)C2=O)ccc1O,?,21µM*,-94%,21%,9%,?
O=C(NCc1ccccc1)[C@]1(C(F)(F)F)C[C@H](CCc2ccccc2)CCCO1,-22%,-6%,1%,?,-11%,21
O/N=C/c1ccn(-c2ccc(Br)cc2)c1,-1%,-2%,-28%,?,9%,4
CC1CCCN(c2nc(-c3ccccc3O)nc3ccccc23)C1 (stereo unspecified),?,-30%,-8%,-12%,/,/
O=C(Nc1cccc2[nH]ncc12)c1ccc(F)cc1,7.3µM*,?,-30%,?,2%,6
Cc1nnc2ccc(-c3cccc(NS(=O)(=O)c4ccccc4[N+](=O)[O-])c3)nn12,15µM*,23µM*,-16%,6%,-6%,32
Cc1cccc(CN2CCN([C@H]3CS(=O)(=O)N[C@@H]3COCc3ccccc3)CC2)c1,16µM*,18µM*,-3%,-18%,/,14
COc1cc(SC)ccc1C(=O)NCc1ccc(C)cc1,?,16µM*,-5%,0%,4%,-13

# Screening data deposited in PubChem by National Center for Advancing Translational Sciences (NCATS).
